The test system of assay [1] is DLD1. Description: cell viability (CellTiter-Glo) relative to plate median (fraction of plate median); higher = more viable cells. Conditions: 5 µM; treatment time 24 h; reporter: 7TFP. The essentials:
(§1)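 Library compounds were added at a final concentration of 5 µM for 24 h to colorectal cancer cells stably transduced with a lentiviral TCF/Wnt firefly luciferase reporter. Reported values are firefly luciferase or CellTiterGlo luminescence, normalised per well to the plate median. Each value averages two independent replicates.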

Assay [2] relates to HCT116. The assay is described as above. Conditions: 5 µM; treatment time 24 h; reporter: TCF4/Wnt. The gist of the method:
as §1

The subject of assay [3] is SW480. Described as above. Particulars: 5 µM; treatment time 24 h; reporter: 7TFP. The essentials: as §1
The subject of assay [4] is DLD1. In words: TCF/Wnt firefly luciferase reporter signal relative to plate median (fraction of plate median); higher = higher Wnt reporter signal. Particulars: 5 µM; treatment time 24 h; reporter: 7TFP. The gist of the method:
as §1
A general note: In a reporter assay the amount or activity of a reporter protein is the signal.

In assay [5] the test system is SW480. Described as above. Conditions: 5 µM; treatment time 24 h; reporter: 7TFP. The essentials:
as §1

± gives the standard deviation of the averaged measurements.

Turning to `CCCc1nc(C)c2c(O)nc(-c3cc(S(=O)(=O)N4CCN(CC)CC4)ccc3OCC)nn12`, the cell viability was found to be 0.948 ± 0.022 in assay [1], 1.02 ± 0.061 in assay [2] and 0.9505 ± 0.005 in assay [3]. Further, the entries for the “TCF/Wnt firefly luciferase reporter signal” value in assay [4] and in assay [5] were 1.05 ± 0.021 and 1.07 ± 0.042, respectively.

With `CNCC[C@H](Oc1cccc2ccccc12)c1cccs1`, the cell viability stood at 1.03 ± 0.067 in assay [1], 1.06 ± 0.021 in assay [2] and 1.05 ± 0.028 in assay [3]. The results for the “TCF/Wnt firefly luciferase reporter signal” value in assay [4] and in assay [5] were 0.87 ± 0.023 and 0.97 ± 0.021, respectively.

In the case of `O=C(COc1ccc(Cl)cc1)N1CCN(Cc2ccc3c(c2)OCO3)CC1`, the cell viability stood at 0.9755 ± 0.0064 in assay [1], 0.893 ± 0.03 in assay [2] and 1.035 ± 0.0071 in assay [3]. The results for the “TCF/Wnt firefly luciferase reporter signal” value in assay [4] and in assay [5] were 0.865 ± 0.18 and 0.921 ± 0.018, respectively.

In the case of `Cc1cc(O)c(C=O)c(O)c1C(=O)O`, the cell viability in assay [1] is 0.939 ± 0.14; in assay [2] it was 0.939 ± 0.064; in assay [3], 0.957 ± 0.035. The “TCF/Wnt firefly luciferase reporter signal” value in assay [4] worked out at 1.09 ± 0.14; in assay [5], 0.9475 ± 0.0035.

As to `CS(=O)(=O)c1ccc(C2=C(c3ccccc3)C(=O)OC2)cc1`, the cell viability was found to be 1 ± 0.037 in assay [1], 1.04 ± 0.042 in assay [2] and 0.9705 ± 0.0035 in assay [3]. The “TCF/Wnt firefly luciferase reporter signal” value amounted to 1.19 ± 0.092 in assay [4] and 1.05 ± 0.071 in assay [5].

`CCN(CC)C(=O)N1CCN(C)CC1`: the values for the cell viability in assay [1], in assay [2] and in assay [3] were 0.9275 ± 0.0035, 0.89 ± 0.079 and 1.03 ± 0.021, respectively. Also, the “TCF/Wnt firefly luciferase reporter signal” value in assay [4] stood at 0.981 ± 0.098; in assay [5], 1.09 ± 0.021.

With `CCc1cccc2c3c([nH]c12)C(CC)(CC(=O)O)OCC3` (stereo not given), the cell viability in assay [1] amounted to 0.949 ± 0.073; in assay [2], 0.957 ± 0.089; in assay [3], 0.921 ± 0.025. Also, the results for the “TCF/Wnt firefly luciferase reporter signal” value in assay [4] and in assay [5] were 1.04 ± 0.021 and 1.08 ± 0.035, respectively.

On to `Oc1c(I)cc(I)c2cccnc12`, for which the figures for the cell viability in assay [1], in assay [2] and in assay [3] were 0.992 ± 0.11, 0.931 ± 0.035 and 0.939 ± 0.016, respectively. Further, the figures for the “TCF/Wnt firefly luciferase reporter signal” value in assay [4] and in assay [5] were 0.928 ± 0.026 and 0.984 ± 0.14, respectively.

On to `CC1(C)S[C@@H]2[C@H](NC(=O)COc3ccccc3)C(=O)N2[C@H]1C(=O)O`, for which the cell viability in assay [1] came to 1.09 ± 0.021; in assay [2] it was 1.05; in assay [3] it was 1.01 ± 0.023. In addition, the “TCF/Wnt firefly luciferase reporter signal” value in assay [4] was 1.1 ± 0.028; in assay [5], 1.08 ± 0.05.

In the case of `COc1ccc(-c2coc3c(OC)c(OC)cc(O)c3c2=O)cc1`, the figures for the cell viability in assay [1], in assay [2] and in assay [3] were 1.01 ± 0.017, 1.07 ± 0.014 and 0.995 ± 0.021, respectively. Moreover, the “TCF/Wnt firefly luciferase reporter signal” value in assay [4] was 1.08 ± 0.064; in assay [5], 0.98 ± 0.042.

For `C[C@]12CC[C@@H]3c4ccc(O)cc4CC[C@H]3[C@@H]1CC[C@@H]2OC(=O)CCC1CCCC1`, the cell viability in assay [1] came to 0.957 ± 0.044; in assay [2], 1.01 ± 0.065; in assay [3], 0.967 ± 0.04. Also, the “TCF/Wnt firefly luciferase reporter signal” value was 1.17 ± 0.021 in assay [4] and 1.11 in assay [5].

Consider `CC1(C)CC2C1CCC1(C)OC2(C)CCC1O` (stereo not given), for which the cell viability in assay [1] turned out to be 1.045 ± 0.0071; in assay [2], 1.1 ± 0.014; in assay [3], 1.06 ± 0.028. Moreover, the figures for the “TCF/Wnt firefly luciferase reporter signal” value in assay [4] and in assay [5] were 1.02 ± 0.036 and 0.994 ± 0.094, respectively.

With `CC(C)NCC(O)COc1ccc(CC(N)=O)cc1` (stereo not given), the values for the cell viability in assay [1], in assay [2] and in assay [3] were 1.07 ± 0.057, 0.932 ± 0.016 and 1.02 ± 0.066, respectively. The “TCF/Wnt firefly luciferase reporter signal” value in assay [4] amounted to 0.971 ± 0.055; in assay [5] it was 1.07 ± 0.064.

For `CC1(C)CC2C1CCC1(C)OC1CCC2(C)O` (stereo not given), the cell viability was 0.995 ± 0.036 in assay [1], 1 ± 0.067 in assay [2] and 0.975 ± 0.0071 in assay [3]. The results for the “TCF/Wnt firefly luciferase reporter signal” value in assay [4] and in assay [5] were 1.07 ± 0.078 and 1 ± 0.065, respectively.

Consider `CCOC(=O)c1c(C)cc(O)c(C=O)c1O`, for which the cell viability came to 0.945 ± 0.05 in assay [1], 1.08 ± 0.014 in assay [2] and 0.9445 ± 0.005 in assay [3]. Besides, the “TCF/Wnt firefly luciferase reporter signal” value was found to be 0.865 ± 0.11 in assay [4] and 0.861 ± 0.11 in assay [5].
